Potency and affinity values are given separately.
What was measured:
[1] = test system: Staphylococcus aureus; details: Concentration 32 ug.mL-1; ASSAY_TEST Inhibition of Bacterial Growth; detection method Absorption (OD600); MEDIA CAMHB; plate type 384well; NBS; CORNING #3640; time 18 hr
[2] = test system: Escherichia coli; details: Concentration 32 ug.mL-1; ASSAY_TEST Inhibition of Bacterial Growth; detection method Absorption (OD600); MEDIA CAMHB; plate type 384well; NBS; CORNING #3640; time 18 hr

Row | Structure (SMILES) | Inhibition [1] [%] | Inhibition [2] [%]
1 | Cc1nn(-c2ccccc2)c2ncnc(Nc3ccccc3)c12 | 6.52 | 10.84
2 | COc1cc(C2CC2(N)C(=O)O)ccc1O (stereo unspecified) | 4.38 | -1.72
3 | CCOc1nc(N)c(C#N)cc1C#N.Cl | -3.52 | -30.21
4 | O=C(Cc1c[nH]c2ccccc12)NN=C1CCCCCC1 | 10.21 | 6.07
5 | Cc1ccc(C2c3ccc4ccccc4c3Oc3nc4c(c(N)c32)CCCC4)cc1.Cl (stereo unspecified) | -4.06 | 12.44
6 | CC1Cc2ccccc2N1/N=C/c1ccccc1 (stereo unspecified) | -5.3 | -3.55
7 | CCOC(=O)C1=C(C)OC(N)=C(C#N)C1c1ccncc1 (stereo unspecified) | 26.79 | -33.19
8 | C#CCN(C)c1nc(NCC2CCN(Cc3ccccc3)CC2)c(C#N)c(-c2ccccc2)c1C#N | 6.97 | -2.4
9 | COc1cccc(C2c3c(nc4c(c3N)CCCC4)Oc3ccc4ccccc4c32)c1 (stereo unspecified) | 4.84 | -1.02
10 | COc1ccc2c(c1)cc(CN(C)Cc1cn(Cc3ccccc3)nn1)n2C | 6.23 | -32.11
11 | CCOC(=O)c1c(C)nc(N)c(C#N)c1-c1cccs1 | 5.52 | -18.22
12 | N#Cc1c(N)nc(NC2CCN(Cc3ccccc3)CC2)c(C#N)c1-c1ccccc1 | 33.89 | -2.79
13 | CCOC(=O)C1=C(C)Oc2nc3c(c(N)c2C1c1ccccc1OC)CCC3 (stereo unspecified) | 12.13 | 5.78
14 | CC1(C)OS(=O)(=O)C2=C1NC(N)=C(C#N)C2c1ccccc1 (stereo unspecified) | 8.23 | 10.42
15 | O=C(O)C(=Cc1ccccc1)NC(=O)c1ccccc1 | 14.72 | 9.37
16 | N#Cc1c(-c2ccccc2)c2ccc3ccccc3c2oc1=O | 33.43 | -8.95
17 | COc1ccccc1C1c2ccc3ccccc3c2OC(=NBr)C1(Br)C#N (stereo unspecified) | 25.54 | -9.86
18 | Cc1ccc(C(O)SNNc2ncnc3c2c(C)nn3-c2ccccc2)cc1 (stereo unspecified) | 5.38 | 11.97
19 | COc1ccc(C=C2N=C(c3ccccc3)OC2=O)cc1 | 12.56 | 14.02
20 | O=C1OC(c2ccccc2)=NC1=Cc1ccccc1Cl | 16.61 | 12.84
21 | N#Cc1cc(C#N)c(Cl)nc1Cl | 15.28 | -15.75
22 | CN1C/C(=C\Cl)n2c1c(C#N)cc(C#N)c2=O | 23.22 | -15.97
23 | O=C(N/N=C/c1c[nH]c2ccccc12)c1cc2ccccc2[nH]1 | 11.07 | 9.94

Row | Structure (SMILES) | Inhibition [1] [%] | Inhibition [2] [%]
24 | O=C(N[C@H]1CC[C@@H](Br)[C@@H](Br)C1)C(F)(F)F | 24.31 | -25.88
25 | COc1ccc2c(ccn2C)c1 | 6.16 | 8.07
26 | C#CCN(C)Cc1cc2cc(OCCCC3CCN(C(=O)OC(C)(C)C)CC3)ccc2n1C | 10.44 | 14.28
27 | O=C1SC(SCc2ccccc2)=NC1=Cc1ccc2c(c1)OCO2 | 0.74 | 10.84
28 | COc1ccc2cc(C3C4=C(CC(C)(C)CC4=O)Oc4nc5c(c(N)c43)CCC5)c(Cl)nc2c1 (stereo unspecified) | 18.17 | 11.31
29 | C#CCNC.O=C(O)C(=O)O | 24.36 | 23.06
30 | COc1nc2ccc(C)cc2cc1C=O | 18.14 | 18.17
31 | COC1=C(C#N)CCC(=O)N1 | 33.45 | -6.96
32 | Nc1nc(N)c(C=O)c(-c2ccccc2)c1C=O | 3.38 | 16.24
33 | CCOC(=O)C1=C(C)Nc2nc3c(c(N)c2C1c1ccc([N+](=O)[O-])cc1)CCCC3.Cl (stereo unspecified) | 34.25 | -22.43
34 | Cc1ccc(/C=N/NC(=O)c2c[nH]c3ccccc23)cc1 | 6.96 | 7.51
35 | CCOC(=O)C1=C(C)Oc2nc3c(c(N)c2C1c1ccc(O)c(OC)c1)CCC3 (stereo unspecified) | -3.09 | -6.01
36 | O=C(N/N=C/c1c[nH]c2ccccc12)c1ccc(Cl)cc1 | 3.32 | 9.43
37 | O=C(O)c1c[nH]c2ccccc12 | -3.47 | -2.29
38 | Cc1ccccc1-c1c(C=N)c(N)nc2c1S(=O)(=O)OC2(C)C | 11.29 | 8.66
39 | CC(=O)Nc1n[nH]c2nc(N)c(C#N)c(-c3ccccc3)c12 | 38.27 | 1.16
40 | CC#CCN.Cl | 31.78 | 20.2
41 | COc1ccc(C2c3c(ccc4ccccc34)OC(=N)C2(Br)C#N)cc1OC (stereo unspecified) | 9.13 | -16.19
42 | N#CC1(Br)C(=NBr)Oc2c(ccc3ccccc23)C1c1ccccc1[N+](=O)[O-] (stereo unspecified) | 52.21 | -16.66
43 | COc1nc2nc3c(c(N)c2cc1C#N)CCCC3.Cl | 7.17 | -4.74
44 | CC(=O)NC=C1C(=O)OC(C)(C)OC1=O | 14.96 | 11.61
45 | Cc1nc2c3cnn(-c4ccccc4)c3ncn2n1 | 15.5 | 11.4
46 | C=C1CN(C)c2ncc(C#N)c(=N)n21 | 2.81 | -21.82

Row | Structure (SMILES) | Inhibition [1] [%] | Inhibition [2] [%]
47 | C#CCN1CCc2nc3nc(N(C)C)c(C#N)cc3c(N)c2C1 | 32.37 | -3.45
48 | Nc1c2c(nc3ccc([N+](=O)[O-])cc13)CCCC2 | 53.1 | 1.31
49 | CC1Cc2c(nc3c(c2N)CCCC3)NC1=O (stereo unspecified) | 29.78 | -3.82
50 | C=CCNCc1cc2cc(OCCCC3CCN(Cc4ccccc4)CC3)ccc2[nH]1.O.O=C(O)C(=O)O.O=C(O)C(=O)O | 13.83 | -23.08
51 | CCOC(=O)C1=C(C)OC(N)=C(C#N)C1c1ccc(F)cc1 (stereo unspecified) | 19.76 | -10.2
52 | Nc1c2c(nc3nc4ccccc4nc13)CCCC2 | 36.81 | -11.07
53 | N#CC1(Br)C(=NBr)Oc2c(ccc3ccccc23)C1c1ccc([N+](=O)[O-])cc1 (stereo unspecified) | 36.89 | -19.6
54 | Cl.NC1(C(=O)O)CC1c1cccc(Cl)c1 (stereo unspecified) | 12.59 | 12.02
55 | Cc1nc(NO)c2c(C)nn(-c3ccccc3)c2n1 | 6.32 | 4.93
56 | C#CC[n+]1ccccc1N.[Br-] | 6.4 | 12.69
57 | N#Cc1cc(C#N)c(N2CCC(O)CC2)nc1N | 5.78 | -26.11
58 | N#Cc1cc(C#N)c(Cl)nc1N | 11.29 | 7.53
59 | CCOC(=O)c1cc2cc(OCc3ccccc3)ccc2[nH]1 | 7.82 | 5.9
60 | C=C1CNc2c(C#N)c(-c3ccccc3)c(C#N)c(=N)n21 | 17.65 | -9.94
61 | NC1(C(=O)O)CC1c1ccc2c(c1)OCO2 (stereo unspecified) | -7.05 | -7.79
62 | COc1ccc2cc(C3C4=C(CC(C)(C)CC4=O)Oc4nc5c(c(N)c43)CCCCC5)c(Cl)nc2c1 (stereo unspecified) | 27.31 | 12.92
63 | C#CCNc1nc(NCCCCC2CCN(Cc3ccccc3)CC2)c(C#N)cc1C#N | 5 | -12.03
64 | COc1ccc2cc(C3C(C(C)=O)=C(C)Oc4nc5c(c(N)c43)CCC5)c(Cl)nc2c1 (stereo unspecified) | 7.35 | 4.4
65 | N#CC1=C(Cl)Oc2c(ccc3ccccc23)C1c1ccccc1 (stereo unspecified) | 14.99 | -36.62
66 | CC(=O)/C=C/C1CCN(Cc2ccccc2)CC1 | 28.47 | -12.86
67 | O=C(Cc1ccccc1)N/N=C/c1c[nH]c2ccccc12 | 9.24 | 17.46
68 | COC(=O)C(C#N)=Cc1ccccc1 | 23.27 | 9.25
